Outcome and AC50 data for four compounds are collected here from PubChem BioAssay (EPA / NIEHS).

Each structure is given as a SMILES string. Calls of active or inactive are those of the source. How the source made its calls: active means hit-call score of the fitted dose curve at least 0.9, where 1 is the maximum; inactive means score below 0.9.

In general, AC50 refers to the concentration giving half of the maximal activity seen.

Assay [1] in a line: CEETOX_H295R_CORTIC: CeeTox H295R High-throughput Steroidogenesis Assay for Corticosterone (CORTIC) (AID 2283437).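 Further: corticosterone secreted into medium quantified by mass spectrometry.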 The settings on record: actives raise or lower the signal. An outline of the steps: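 H295R adrenal cells prestimulated 48 hours with 10 uM forskolin, then exposed 48 hours to chemical in 0.1% DMSO. Corticosterone in medium measured by HPLC-MS/MS after MTBE extraction; MTT viability in the same wells; bidirectional fit versus DMSO.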

A short description of assay [2]: CEETOX_H295R_CORTISOL: CeeTox H295R High-throughput Steroidogenesis Assay for Cortisol (AID 2283438).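 Further: cortisol secreted into medium quantified by LC-MS/MS.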 The settings on record: actives raise or lower the signal. An outline of the steps:
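Forskolin-primed H295R cells (10 uM, 48 h) treated 48 h with test chemical in 0.1% DMSO. Cortisol in medium quantified by MTBE extraction and HPLC-MS/MS; bidirectional fit vs DMSO, MTT viability in same wells.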

A short description of assay [3]: CEETOX_H295R_DOC: CeeTox H295R High-throughput Steroidogenesis Assay for DOC (AID 2283439). The settings on record: actives raise or lower the signal. In short, it runs like this:
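H295R cells prestimulated 48 h with 10 uM forskolin, then exposed 48 h to test chemical (0.1% DMSO final). Medium 11-deoxycorticosterone measured by HPLC-MS/MS after MTBE extraction; bidirectional fit vs DMSO, viability checked by MTT in same wells.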

Assay [4] can be described thus: CEETOX_H295R_ESTRADIOL: CeeTox H295R High-throughput Steroidogenesis Assay for Estradiol (AID 2283440).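 Further: estradiol secreted into medium quantified by LC-MS/MS after dansyl derivatisation.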 The settings on record: actives raise or lower the signal. An outline of the steps: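 H295R, 48 h forskolin (10 uM) prestim → 48 h compound, 0.1% DMSO final. Estradiol in medium: MTBE extraction, dansyl chloride derivatization, LC-MS/MS. Fit bidirectional vs DMSO baseline; MTT viability in same wells.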

Assay [5] can be described thus: CEETOX_H295R_ESTRONE: CeeTox H295R High-throughput Steroidogenesis Assay for Estrone (AID 2283441).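 Further: estrone secreted into medium measured by LC-MS/MS after dansyl derivatization.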 The settings on record: actives raise or lower the signal. In short, it runs like this: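 H295R cells prestimulated 48 h with 10 uM forskolin, then exposed 48 h to chemicals in 0.1% DMSO final; estrone in medium extracted with MTBE, dansyl-derivatized, quantified by HPLC-MS/MS; bidirectional fitting versus DMSO, viability by MTT.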

Assay [6] in a line: CEETOX_H295R_PROG: CeeTox H295R High-throughput Steroidogenesis Assay for Progesterone (PROG) (AID 2283442).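 On AC50: human H295R adrenal cells primed with 10 µM forskolin before dosing.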 The settings on record: actives raise or lower the signal. In short, it runs like this: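 Progesterone read-out: HPLC-MS/MS on MTBE extracts of conditioned medium after 48 h chemical exposure of forskolin-primed (10 uM, 48 h) H295R cells. Gain or loss of signal was fitted relative to DMSO baseline.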

Read-out in assay [7]: Fatty acid synthase (Homo sapiens) (UniProt P49327)
Put plainly: LTEA_HepaRG_FASN: Life Technologies and Expression Analysis (LTEA) Assay for Fatty Acid Synthase (FASN) using HepaRG (AID 2283448). The settings on record: mRNA level, 48 h; actives raise or lower the signal. An outline of the steps: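 Differentiated HepaRG cells in serum-free induction medium exposed 48 h in duplicate to eight half-log concentrations, top 100 uM, 0.5% DMSO. FASN mRNA by qRT-PCR normalised to ACTB, GAPDH, POLR2A; bidirectional fit versus DMSO.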

Read-out in assay [8]: Cyclin D2 (CCND2), CCND2 (gene 894)
Kind of assay: LTEA_HepaRG_CCND2: Life Technologies and Expression Analysis (LTEA) Assay for Cyclin D2 (CCND2) using HepaRG (AID 2283449).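 Further: CCND2 transcript measured by TaqMan qRT-PCR and normalised to three housekeeping genes.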 The settings on record: mRNA level, 48 h; actives raise or lower the signal. An outline of the steps:
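Chemicals in 0.5% DMSO, eight half-log concentrations from 100 uM top, were applied in duplicate for 48 h to human HepaRG cells in serum-free induction medium. CCND2 mRNA by TaqMan qRT-PCR, normalised to ACTB/GAPDH/POLR2A; bidirectional fit versus DMSO.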

Read-out in assay [9]: Cyclin D1 (CCND1), CCND1 (gene 595)
Put plainly: LTEA_HepaRG_CCND1: Life Technologies and Expression Analysis (LTEA) Assay for Cyclin D1 (CCND1) using HepaRG (AID 2283451). The settings on record: mRNA level, 48 h; actives raise or lower the signal. An outline of the steps: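 qRT-PCR (Fluidigm 96.96 array) read-out of transcript level, housekeeping-normalized (ACTB/GAPDH/POLR2A). HepaRG cells, 48 h chemical exposure, 8-point half-log series from 100 uM, 0.5% DMSO vehicle; gain or loss relative to DMSO baseline.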

Read-out in assay [10]: flavin-containing dimethylaniline monooxygenases 3 (FMO3), FMO3 (gene 2328)
Put plainly: LTEA_HepaRG_FMO3: Life Technologies and Expression Analysis (LTEA) Assay for flavin-containing dimethylaniline monooxygenases 3 (FMO3) using HepaRG (AID 2283453). The settings on record: mRNA level, 48 h; actives raise or lower the signal. In short, it runs like this: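 Differentiated HepaRG cells in serum-free induction medium, exposed 48 h in duplicate to 8 half-log concentrations up to 100 uM in 0.5% DMSO. FMO3 mRNA by qRT-PCR, normalized to ACTB, GAPDH, POLR2A; bidirectional fit vs DMSO.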

Read-out in assay [11]: Cytochrome P450 (CYP1A1), CYP1A1 (gene 1543)
Put plainly: LTEA_HepaRG_CYP1A1: Life Technologies and Expression Analysis (LTEA) Assay for Cytochrome P450 (CYP1A1) using HepaRG (AID 2283454). The settings on record: mRNA level, 48 h; actives raise or lower the signal. An outline of the steps: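 qRT-PCR read-out: CYP1A1 transcript normalized to three housekeeping genes, fitted bidirectionally against 0.5% DMSO vehicle baseline. Human HepaRG cells, 48 h chemical exposure, 8-point half-log series topping at 100 uM.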

Read-out in assay [12]: CFLAR gene, CFLAR (gene 8837)
Put plainly: LTEA_HepaRG_CFLAR: Life Technologies and Expression Analysis (LTEA) Assay for CFLAR gene using HepaRG (AID 2283455). The settings on record: mRNA level, 48 h; actives raise or lower the signal. In short, it runs like this:
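Differentiated HepaRG cells in serum-free induction medium were exposed 48 h in duplicate to eight half-log concentrations up to 100 uM in 0.5% DMSO; mRNA measured by TaqMan qRT-PCR, normalized to ACTB, GAPDH, POLR2A; bidirectional fitting versus DMSO.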

Read-out in assay [13]: Forkhead box O1 (FOXO1), FOXO1 (gene 2308)
Kind of assay: LTEA_HepaRG_FOXO1: Life Technologies and Expression Analysis (LTEA) Assay for Forkhead box O1 (FOXO1) using HepaRG (AID 2283456). The settings on record: mRNA level, 48 h; actives raise or lower the signal. An outline of the steps: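 Differentiated HepaRG cells, in serum-free induction medium with 0.5% DMSO, exposed 48 h in duplicate to 8-point half-log series from 100 uM. FOXO1 mRNA measured by TaqMan qRT-PCR, normalized to ACTB, GAPDH, POLR2A; bidirectional fit versus DMSO.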

Read-out in assay [14]: growth arrest and DNA damage 45 (GADD45A), GADD45A (gene 1647)
Kind of assay: LTEA_HepaRG_GADD45A: Life Technologies and Expression Analysis (LTEA) Assay for growth arrest and DNA damage 45 (GADD45A) using HepaRG (AID 2283458). The settings on record: mRNA level, 48 h; actives raise or lower the signal. In short, it runs like this:
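Differentiated HepaRG cells exposed 48 h in serum-free induction medium to 8 concentrations, top 100 uM in half-log steps, 0.5% DMSO. GADD45A mRNA quantified by qRT-PCR, normalized to ACTB, GAPDH and POLR2A; bidirectional fit versus DMSO.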

Read-out in assay [15]: Forkhead box O3 (FOXO3), FOXO3 (gene 2309)
Put plainly: LTEA_HepaRG_FOXO3: Life Technologies and Expression Analysis (LTEA) Assay for Forkhead box O3 (FOXO3) using HepaRG (AID 2283459). The settings on record: mRNA level, 48 h; actives raise or lower the signal. In short, it runs like this: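 Differentiated human HepaRG cells, 48 h post-plating, exposed in duplicate for 48 h in serum-free induction medium; 8-point half-log series from 100 uM in 0.5% DMSO. FOXO3 mRNA by TaqMan qRT-PCR, normalized to ACTB/GAPDH/POLR2A; bidirectional fit versus DMSO.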

The nature of assay [16]: CEETOX_H295R_ANDR: CeeTox H295R High-throughput Steroidogenesis Assay for Androstenedione (ANDR) (AID 2283436). The settings on record: actives raise or lower the signal. An outline of the steps:
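H295R cells, following OECD 456 with minor changes, exposed to chemicals for 48 h. Androstenedione in the medium was quantified by HPLC-MS/MS after MTBE extraction. Fitting was bidirectional versus DMSO; chemicals were diluted until MTT viability was ≥70%.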

Read-out in assay [17]: catalase (CAT), CAT (gene 847)
Put plainly: LTEA_HepaRG_CAT: Life Technologies and Expression Analysis (LTEA) Assay for catalase (CAT) using HepaRG (AID 2283452). The settings on record: mRNA level, 48 h; actives raise or lower the signal. In short, it runs like this:
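HepaRG cells in serum-free induction medium, 0.5% DMSO vehicle, exposed 48 h in duplicate over 8 half-log concentrations from 100 uM. CAT mRNA measured by qRT-PCR, normalized to ACTB, GAPDH, POLR2A; bidirectional fit versus DMSO.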

Assay [18] in a line: CEETOX_H295R_TESTO: CeeTox H295R High-throughput Steroidogenesis Assay for Testosterone (TESTO) (AID 2283457). The settings on record: actives raise or lower the signal. An outline of the steps:
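Readout: testosterone quantified by HPLC-MS/MS (C18, ESI positive) after MTBE liquid-liquid extraction of culture medium. Cells were H295R, 48 h chemical exposure per OECD 456 with modifications. Gain or loss of signal fitted relative to DMSO.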

Read-out in assay [19]: Cyclin Dependent Kinase Inhibitor 1A (CDKN1A), CDKN1A (gene 1026)
Put plainly: LTEA_HepaRG_CDKN1A: Life Technologies and Expression Analysis (LTEA) Assay for Cyclin Dependent Kinase Inhibitor 1A (CDKN1A) using HepaRG (AID 2283450). The settings on record: mRNA level, 48 h; actives raise or lower the signal. In short, it runs like this: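 HepaRG, 48 h dosing, 8-pt half-log series from 100 uM top, 0.5% DMSO vehicle, duplicates. Readout: TaqMan qRT-PCR of CDKN1A transcript, housekeeping-normalized (ACTB, GAPDH, POLR2A). Up/down curve fit relative to DMSO.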

Fatty acid synthase (Homo sapiens), sequence (P49327 whole entry, looked up): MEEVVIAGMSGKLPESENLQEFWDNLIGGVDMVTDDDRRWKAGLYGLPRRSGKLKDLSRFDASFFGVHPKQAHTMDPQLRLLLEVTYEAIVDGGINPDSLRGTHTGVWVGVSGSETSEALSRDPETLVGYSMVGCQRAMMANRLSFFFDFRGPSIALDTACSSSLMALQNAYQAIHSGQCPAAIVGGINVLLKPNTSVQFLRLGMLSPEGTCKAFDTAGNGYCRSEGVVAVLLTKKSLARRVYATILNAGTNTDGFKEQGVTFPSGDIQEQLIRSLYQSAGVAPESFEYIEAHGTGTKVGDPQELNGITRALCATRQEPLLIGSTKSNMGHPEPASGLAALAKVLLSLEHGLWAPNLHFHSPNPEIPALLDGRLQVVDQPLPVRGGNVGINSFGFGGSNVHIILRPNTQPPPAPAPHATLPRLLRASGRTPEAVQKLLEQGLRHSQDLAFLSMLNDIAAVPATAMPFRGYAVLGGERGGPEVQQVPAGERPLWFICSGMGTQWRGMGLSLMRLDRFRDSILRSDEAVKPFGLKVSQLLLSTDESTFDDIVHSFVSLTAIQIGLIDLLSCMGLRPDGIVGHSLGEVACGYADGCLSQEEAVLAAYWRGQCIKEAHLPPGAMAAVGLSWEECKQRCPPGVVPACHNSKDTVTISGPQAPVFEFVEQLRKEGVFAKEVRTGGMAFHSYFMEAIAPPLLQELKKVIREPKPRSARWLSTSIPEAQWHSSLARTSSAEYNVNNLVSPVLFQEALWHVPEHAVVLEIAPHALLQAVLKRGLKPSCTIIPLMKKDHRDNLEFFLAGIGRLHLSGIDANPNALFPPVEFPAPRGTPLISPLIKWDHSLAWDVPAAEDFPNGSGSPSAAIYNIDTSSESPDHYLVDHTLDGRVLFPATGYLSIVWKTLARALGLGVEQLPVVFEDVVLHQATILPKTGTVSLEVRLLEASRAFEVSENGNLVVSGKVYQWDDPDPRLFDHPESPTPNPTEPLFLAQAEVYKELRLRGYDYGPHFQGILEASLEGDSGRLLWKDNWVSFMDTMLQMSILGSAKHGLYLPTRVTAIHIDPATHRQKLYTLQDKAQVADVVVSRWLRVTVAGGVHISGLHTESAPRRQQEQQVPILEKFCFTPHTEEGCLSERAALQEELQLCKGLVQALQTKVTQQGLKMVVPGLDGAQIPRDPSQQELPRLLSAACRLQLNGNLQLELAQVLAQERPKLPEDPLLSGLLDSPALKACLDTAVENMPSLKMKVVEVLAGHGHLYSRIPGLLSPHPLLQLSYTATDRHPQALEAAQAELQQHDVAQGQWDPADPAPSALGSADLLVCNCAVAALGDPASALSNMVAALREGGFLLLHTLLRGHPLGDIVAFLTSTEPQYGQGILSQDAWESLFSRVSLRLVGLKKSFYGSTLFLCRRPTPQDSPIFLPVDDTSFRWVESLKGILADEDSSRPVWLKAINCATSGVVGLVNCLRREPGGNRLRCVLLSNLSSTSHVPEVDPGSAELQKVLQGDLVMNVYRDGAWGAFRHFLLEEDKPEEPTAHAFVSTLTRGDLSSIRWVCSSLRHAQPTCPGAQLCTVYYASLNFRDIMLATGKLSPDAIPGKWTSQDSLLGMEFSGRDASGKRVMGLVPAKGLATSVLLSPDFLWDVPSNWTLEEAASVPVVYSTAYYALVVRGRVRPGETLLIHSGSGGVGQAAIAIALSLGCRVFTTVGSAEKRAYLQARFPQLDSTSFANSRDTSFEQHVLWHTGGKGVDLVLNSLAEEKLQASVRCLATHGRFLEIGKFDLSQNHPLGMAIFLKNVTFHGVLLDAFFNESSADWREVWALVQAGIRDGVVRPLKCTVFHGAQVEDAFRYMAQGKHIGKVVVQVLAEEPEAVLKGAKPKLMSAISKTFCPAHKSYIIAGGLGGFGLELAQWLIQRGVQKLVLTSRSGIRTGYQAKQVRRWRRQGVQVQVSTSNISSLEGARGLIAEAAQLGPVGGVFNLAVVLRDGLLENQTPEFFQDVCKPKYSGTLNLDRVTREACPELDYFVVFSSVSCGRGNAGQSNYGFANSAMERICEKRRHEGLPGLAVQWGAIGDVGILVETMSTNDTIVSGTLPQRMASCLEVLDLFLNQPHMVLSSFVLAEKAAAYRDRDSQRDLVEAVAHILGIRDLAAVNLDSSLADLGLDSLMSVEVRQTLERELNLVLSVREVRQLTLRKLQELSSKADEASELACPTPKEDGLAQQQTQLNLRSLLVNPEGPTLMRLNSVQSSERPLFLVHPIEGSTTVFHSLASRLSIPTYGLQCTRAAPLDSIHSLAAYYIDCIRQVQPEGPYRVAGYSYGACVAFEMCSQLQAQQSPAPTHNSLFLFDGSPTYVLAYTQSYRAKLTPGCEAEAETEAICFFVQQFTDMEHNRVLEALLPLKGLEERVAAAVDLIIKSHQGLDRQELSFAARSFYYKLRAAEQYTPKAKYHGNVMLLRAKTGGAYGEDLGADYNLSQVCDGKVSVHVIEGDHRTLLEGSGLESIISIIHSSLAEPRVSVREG

Turning to `COP(=S)(OC)Oc1ccc([N+](=O)[O-])c(C)c1`, the compound was called inactive in [1], in assay [2], in assay [4], in assay [5], in assay [7] and in [8]. Also, the outcome in assay [9], in assay [10], in assay [12], in assay [13], in assay [14] and in [15] was inactive. In addition, the values for the concentration at half-maximal activity (AC50) in assay [3], in [6] and in [11] were 2.48 µM (active), 2.59 µM (active) and 50 µM (active), respectively.
On to `COP(=S)(OC)SCn1nnc2ccccc2c1=O`, for which the call in [16], in assay [4], in assay [5], in [6], in assay [7] and in [8] was inactive. Moreover, the compound was called inactive in assay [9], in assay [17], in assay [10], in assay [12], in assay [13] and in [18]. Moreover, the compound was called inactive in assay [14] and in assay [15]. Further, in assay [11], the AC50 is 50 µM (active).
Regarding `CCCN(CC)CC1COC2(CCC(C(C)(C)C)CC2)O1` (stereo not given), the compound was called inactive in assay [1], in assay [2], in assay [4], in assay [5], in assay [8] and in assay [19]. Further, the compound was called inactive in assay [9], in assay [17], in assay [10], in assay [12], in [13] and in [14]. In addition, the compound was classed as inactive in assay [15]. Also, the AC50 in [3] is 0.812 µM (active); in assay [6], 0.38 µM (active); in assay [7], 0.274 µM (active); in assay [11] it was 50 µM (active).
For `CCC(C)n1c(=O)[nH]c(C)c(Br)c1=O` (stereo not given), the compound was classed as inactive in assay [4], in assay [5], in assay [6], in assay [8], in assay [12] and in assay [13]. The result in [14] was inactive. Moreover, the AC50 was 14.1 µM (active) in [7]; 27.6 µM (active) in assay [9]; 40.4 µM (active) in assay [17]; 29 µM (active) in assay [10]; 5.11 µM (active) in [11]; 14.3 µM (active) in assay [15].
